The list is not random: actives were taken first. Their share in the collection is about 3%.
FadD28 binding: inhibitors of FadD28 bisubstrate probe binding, primary screen, biochemical, fluorescence polarization, single point. Mycobacterium tuberculosis FadD28 fatty-acid-AMP ligase. 360,000 tested, 0.22% active. inhibition, % at 12.5 µM; in the data active means inhibition above about 8.5%, passing the limit was not always enough
Rv3671c inh: Rv3671c serine protease inhibitors, primary screen, biochemical, fluorescence polarization, M. tuberculosis H37Rv; AID 2606, 2010; inhibition, % at 5.96 µM; 320,000 tested, 0.048% active; P9WHR9; in the data active means inhibition above about 38%;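 further: extracellular domain of Rv3671c used as enzyme; 0% = enzyme with DMSO and 100% = no enzyme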
GDH-TPI counter-1: GDH-TPI coupling enzyme inhibitors, primary screen, artefact control for M. tuberculosis FBA inhibitor project, biochemical, absorbance, full deck; AID 588335, 2011; 360,000 tested, 1.2% active; inhibition, % at 4.8 µM; GDH-TPI coupled enzyme counterscreen, NADH absorbance; in the data active means inhibition above about 30%;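 further: 0% = DMSO wells and 100% = wells lacking the enzyme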
Mtb FBA inh: Mtb FBA enzyme inhibitors, primary screen, biochemical, fluorescence, strain H37Rv; purified M. tuberculosis FBA, fluorescence read-out; 360,000 tested, 2.3% active; Fructose-bisphosphate aldolase (Mycobacterium tuberculosis (strain ATCC 25618 / H37Rv)), …; inhibition, % at 1 µM;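 further: 0% = vehicle and 100% = reference inhibitor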
Target sequence (P9WQA3 whole entry, looked up): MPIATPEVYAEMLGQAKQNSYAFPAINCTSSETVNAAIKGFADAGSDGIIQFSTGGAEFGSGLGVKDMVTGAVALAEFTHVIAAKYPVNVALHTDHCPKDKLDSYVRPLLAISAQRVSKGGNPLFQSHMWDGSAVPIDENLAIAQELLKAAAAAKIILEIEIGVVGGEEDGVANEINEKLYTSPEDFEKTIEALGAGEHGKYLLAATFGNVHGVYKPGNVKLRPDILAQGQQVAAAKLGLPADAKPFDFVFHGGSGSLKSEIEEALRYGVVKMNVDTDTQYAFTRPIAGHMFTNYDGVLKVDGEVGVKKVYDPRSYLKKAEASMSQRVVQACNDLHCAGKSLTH
Mtb BioA inh: M. tuberculosis BioA enzyme inhibitors, primary screen, biochemical, plate reader, single point, HTS; 7,8-diaminopelargonic acid synthase BioA (Mycobacterium tuberculosis); purified M. tuberculosis BioA enzyme; inhibition, % at 9.99 µM; 360,000 tested, 0.096% active; AID 602481, 2012; in the data active means inhibition above about 40%
Mtb FBA confirm: M. tuberculosis aldolase blockers, biochemical, fluorescence, strain H37Rv, confirmation; 5,600 tested, 78% active; inhibition, % at 1 µM; AID 651616, 2012; purified M. tuberculosis FBA, fluorescence read-out; shares compounds with Mtb FBA inh;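 further: 0% = vehicle wells and 100% = reference inhibitor wells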
GDH-TPI counter-2: GDH-TPI coupling enzyme inhibitors, artefact control for M. tuberculosis FBA inhibitor project, biochemical, fluorescence, high throughput; GDH-TPI coupled enzyme counterscreen; inhibition, % at 1 µM; 5,600 tested, 81% active; shares compounds with Mtb FBA inh; in the data active means inhibition above about 10%
Active calls of the source: *; . = no result shown; + = active, no number; ! = not confirmed by another sample. Unless noted, no stated cut-off is given here; in the data, active means inhibition above about 27%; inactive means the rest.

SMILES | FadD28 binding | Rv3671c inh | GDH-TPI counter-1 | Mtb FBA inh | Mtb BioA inh | Mtb FBA confirm | GDH-TPI counter-2
CC1CCN(S(=O)(=O)c2nnc(NC(=O)c3cccc([N+](=O)[O-])c3)s2)CC1 | 2 | -1 | 20 | 3 | -3 | . | .
CCOC(=O)NN1C(=O)c2ccccc2NC1c1ccccc1F (stereo unspecified) | -1 | -7 | 2 | 37* | -5 | 51* | 32*
O=C(Nc1nnc(-c2ccc(Cl)cc2)o1)c1cccc(N2C(=O)CCC2=O)c1 | 0 | -12 | 8 | 4 | . | . | .
O=[N+]([O-])c1ccccc1S(=O)(=O)Nc1ccc(-c2ccc(N3CCOCC3)nn2)cc1 | 0 | 4 | 15 | 53* | -1 | + | +
COc1ccc2oc(=O)c(C(=O)n3ccc(C)n3)cc2c1 | 0 | 0 | 16 | 40* | -1 | 78* | 54*
Cc1c(C)c2ccc(OCC(=O)NCCCn3ccnc3)c(C)c2oc1=O | -3 | 9 | 4 | 43* | 13 | 153* | 126*
CCC(=O)NC(=S)Nc1ccc2oc(-c3ccc(OC)cc3)nc2c1 | 0 | -1 | 2 | -2 | . | . | .
C[C@H]1O[C@@H](n2cc(F)c(=O)[nH]c2=O)[C@H](O)[C@@H]1O | -3 | -1 | -9 | 4 | 0 | . | .
COc1ccc(C(=O)NCc2ccc(Cl)c(Cl)c2)cc1OC | -1 | -4 | -6 | 2 | 0 | . | .
CC(C)NC(=O)Nc1ccc2c(c1)C(=O)N([C@H](C)CO)C[C@@H](C)[C@H](CN(C)S(=O)(=O)c1ccc(F)cc1)OCCCC[C@H](C)O2 | . | . | . | . | 3 | . | .
COc1ccc(-c2cnc3c(c2)C(=O)N([C@H](C)CO)C[C@@H](C)[C@H](CN(C)C(=O)CN(C)C)O3)cc1 | . | . | . | . | -2 | . | .
COc1cccc(C=Nc2ccccc2C(=O)Nc2ccccc2)c1O | -3 | 2 | 3 | 30* | 1 | 129* | 107*
CCOC(=O)c1cnc2c(-c3ccc(F)cc3)cnn2c1C(F)(F)F | 4 | . | 13 | 74* | . | 17 | 7
Cc1ccc(S(=O)(=O)Nc2ccc3c(c2)C(=O)N([C@H](C)CO)C[C@@H](C)[C@@H](CN(C)Cc2ccccc2)O3)cc1 | . | . | . | . | 3 | . | .
Cc1ccc(CNC(=O)CN(C(=O)C2(C)CC(=O)N=C3C=CC=CN32)c2cccc(C)c2C)cc1 (stereo unspecified) | . | -14 | 1 | 111* | -1 | 93* | 86*
Cc1ccn2cc(CCNC(=O)CC(C)(C)C)nc2c1 | -4 | 1 | -2 | 27* | -1 | 45* | 29*
N#Cc1ccccc1COC(=O)c1cccnc1N | -3 | -11 | 7 | 46* | . | 153* | 96*
O=C(CCCCCN1C(=O)c2ccccc2C1=O)Oc1ccc2c3c(c(=O)oc2c1)CCC3 | -5 | 3 | 2 | 62* | 6 | -3 | -3
CCC(CO)NC(=O)C1C=C2c3cccc4[nH]cc(c34)CC2N(C)C1 (stereo unspecified) | 2 | -1 | 10 | 83* | -3 | + | +
C[C@@H]1CN([C@@H](C)CO)S(=O)(=O)c2ccc(C3=CCCC3)cc2O[C@@H]1CN(C)C(=O)C1CCCCC1 | . | . | . | . | 0 | . | .
Fc1cccc(-n2c(-c3ccco3)nc3nc4ccccc4nc32)c1 | -3 | 3 | -7 | 52* | 0 | 73* | 49*
CO[C@H]1CN(C)C(=O)c2ccc(NS(=O)(=O)c3cccc(F)c3)cc2OC[C@@H](C)N(C(=O)Cc2cccnc2)C[C@H]1C | . | . | . | . | 0 | . | .
CC(C)n1ncc2c(C(=O)NCCc3ccc(S(N)(=O)=O)cc3)cc(C3CC3)nc21 | -6 | . | -2 | 28* | 0 | + | +
CCCC(=O)Nc1ccc(-c2nc3cc(C)ccc3o2)cc1 | -3 | -18 | 25 | 96* | -1 | 76* | 77*
COc1ccc(CCn2c(=N)c(C(=O)NCCN3CCOCC3)cc3c(=O)n4cccc(C)c4nc32)cc1OC | -3 | -2 | 8 | 2 | 2 | . | .
O=C(O)CCc1nn2c3ccccc3nc2n(CCN2CCCCC2)c1=O | 4 | -1 | 20 | 35* | 0 | 117* | 88*
C[C@@H]1CN([C@@H](C)CO)C(=O)Cc2cc(NS(C)(=O)=O)ccc2O[C@@H]1CN(C)Cc1ccccc1 | . | . | . | . | 1 | . | .
C[C@H](CO)N1C[C@H](C)[C@@H](CN(C)C(=O)c2ccccc2F)Oc2ncc(-c3ccccc3)cc2C1=O | . | . | . | . | 0 | . | .

Screening results deposited in PubChem by several laboratories.
